# In PubChem BioAssay (NCATS):
# Records with an inconclusive call do not appear. A call without a number means that no potency is given here. Active and inactive are the calls of the source. Unless noted, the call rests on the fitted dose curve; in most records, active means well fitted inhibition curve with a large enough effect; inconclusive means small, poorly fitted or top-dose-only effect; inactive means no such curve, though single readings can be large or run the other way.
# Columns and labels:
# [1] = qHTS assay for measurement of the activity of small molecule inhibitors on Zika virus induced Caspase-3 activity in human iPSC derived neural progenitor cells (hNPCs) (AID 1224857); further: nearly all actives have a fitted effect of over 65% in size; further: potency means the concentration at half of the fitted maximal effect
# How it was run: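 In medium with heparin 2 ug/ml and cyclopamine 2 uM, hNPCs (350 cells/well) received compound for one hour and then Zika virus at 2 FFU/cell; caspase activity was measured by Caspase-Glo 3/7 luminescence 6 h post-infection.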
# [2] = qHTS assay for measurement of the activity of small molecule inhibitors on Zika virus induced Caspase-3 activity in human astrocytoma cells (AID 1224859)
# How it was run: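 A cell-based luminescent caspase-3/7 assay used SNB-19 cells infected with ZIKV (2 FFU/cell) for 6 h following 1 h compound pretreatment.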
# [3] = qHTS profiling of the MIPE4 collection as inhibitors of Plasmodium falciparum (3D7) proliferation (AID 743344; call rule not given here); conditions: P. falciparum 3D7 in erythrocytes, SYBR Green DNA fluorescence, 72 h; at 28.5 µM (top of the series)
# How it was run: (§1)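 Erythrocytes infected with P. falciparum (0.3% parasitemia, 2.5% hematocrit) incubated with compounds 72 h at 37 C, 5% CO2. Lysis with saponin/Triton buffer containing SYBR Green I, overnight at room temperature in the dark; DNA fluorescence (485/535 nm) normalised to 0.29 uM artemisinin and DMSO.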
# [4] = qHTS profiling of the MIPE4 collection as inhibitors of Plasmodium falciparum (DD2) proliferation (AID 743345; call rule not given here); conditions: P. falciparum Dd2 in erythrocytes, SYBR Green DNA, 72 h; at 28.5 µM (top of the series) unless noted
# How it was run: as §1
# [5] = qHTS profiling of the MIPE4 collection as inhibitors of Plasmodium falciparum (DD2) proliferation (Rep 2) (AID 743346; call rule not given here); conditions: P. falciparum Dd2 in erythrocytes, SYBR Green DNA, 72 h; at 28.5 µM (top of the series)
# How it was run: as §1
# [6] = qHTS profiling of the MIPE4 collection as inhibitors of Plasmodium falciparum (HB3) proliferation (AID 743347; call rule not given here); conditions: P. falciparum HB3 in erythrocytes, SYBR Green DNA, 72 h; at 28.5 µM (top of the series)
# How it was run: as §1
# [7] = High-throughput drug toxicity screening in the BPDCN cell line Cal-1 (AID 1224825; call rule not given here); conditions: Cal-1 BPDCN cell viability, qHTS; at 45.8 µM (top of the series)
# How it was run: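 Cal-1 cells, 500 per well in phenol-red-free RPMI with 10% FBS, exposed to compounds for 48 hours at 37C, 5% CO2. Viability read by CellTiter-Glo luminescence; percent activity normalized to DMSO (100%) and 9.2 uM bortezomib final (0%).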
# [8] = qHTS Screen of the MIPE 4.0 Collection Against Ewings Sarcoma (RDES) (AID 1259252); further: nearly all actives have a fitted effect of over 35% in size; further: potency means the concentration at half of the fitted maximal effect
# How it was run: (§2)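 Log-phase cells in RPMI with 5% FBS attached for 4 h, then received compounds as a titration for 48 h at 37C, 5% CO2. Viability was read by CellTiter-Glo luminescence and normalized to DMSO and no-cell wells.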
# [9] = qHTS Screen of the MIPE 4.0 Collection Against Ewings Sarcoma (TC71) (AID 1259253); further: nearly all actives have a fitted effect of over 40% in size; further: potency means the concentration at half of the fitted maximal effect
# How it was run: as §2
smiles,measurement,setting,value
C[N+]1(C)C2CCC1CC(OC(=O)C(CO)c1ccccc1)C2 (centres undefined),Potency,[1],inactive
same,Potency,[2],inactive
O=C1CCC[C@@H]2[C@H]3CCCN4CCC[C@@H](CN12)[C@@H]34,"parasite growth, % of DMSO control",[3],91.5%
same,"parasite growth remaining, % of DMSO control (lower = more inhibition)",[4],97.9%
same,"parasite growth, % of control (lower = inhibition)",[5],95.1%
same,"growth, % of control",[6],96.2%
same,viability (% of control),[7],120%
same,Potency,[1],inactive
same,Potency,[8],inactive
same,Potency,[9],inactive
CC[C@H]1C=CC=CC[C@@H](C)[C@H](O)[C@@](C)(O)C(=O)[C@@H](C)[C@H](O)[C@@H](C)C(=O)[C@@H](C)[C@H](O)[C@@H](C)C=CC(=O)O[C@@H]2[C@@H](C)[C@H](CC1)O[C@]1(CC[C@H](C)[C@H](C[C@@H](C)O)O1)[C@H]2C,"parasite growth, % of DMSO control",[3],16.9%
same,"parasite growth remaining, % of DMSO control (lower = more inhibition)",[4],6.38%
same,"parasite growth, % of control (lower = inhibition)",[5],20.2%
same,"growth, % of control",[6],8.5%
same,viability (% of control),[7],6.39%
same,Potency,[1],inactive
same,Potency,[2],inactive
same,Potency,[9],0.0118 µM (active)
O=C(O)CC[N+](=O)[O-],Potency,[1],inactive
same,Potency,[2],inactive
CN1[C@H]2CC(O)C[C@H]1[C@H]1O[C@H]12 (some centres undefined),"parasite growth, % of DMSO control",[3],11.1%
same,"parasite growth remaining, % of DMSO control (lower = more inhibition)",[4],12.2%
same,"parasite growth, % of control (lower = inhibition)",[5],28.8%
same,"growth, % of control",[6],7.31%
same,viability (% of control),[7],52.9%
same,Potency,[1],inactive
same,Potency,[9],26.4 µM (active)
CC(C)N[C@@H]1CCn2c(=O)[nH]c3cccc(c32)[C@@H]1O,"parasite growth, % of DMSO control",[3],93.3%
same,"parasite growth remaining, % of DMSO control (lower = more inhibition)",[4],104%
same,"parasite growth, % of control (lower = inhibition)",[5],118%
same,"growth, % of control",[6],101%
same,viability (% of control),[7],7.1%
same,Potency,[1],16.6 µM (active)
same,Potency,[2],inactive
same,Potency,[8],1.18 µM (active)
same,Potency,[9],8.33 µM (active)
C1=C2CCCN[C@H]2[C@@H]2C[C@H]1[C@@H]1CCCCN1C2,"parasite growth, % of DMSO control",[3],71.7%
same,"parasite growth remaining, % of DMSO control (lower = more inhibition)",[4],84.7%
same,"parasite growth, % of control (lower = inhibition)",[5],69.3%
same,"growth, % of control",[6],94.5%
same,viability (% of control),[7],105%
same,Potency,[1],inactive
same,Potency,[2],inactive
same,Potency,[8],inactive
same,Potency,[9],inactive
CCCN(CCC)C1CCc2ccc(O)cc2C1 (centres undefined),Potency,[1],inactive
same,Potency,[2],inactive
O=C(O)[C@@H]1CCN1,Potency,[1],inactive
same,Potency,[2],inactive
NC1CCc2cc(O)c(O)cc2C1 (centres undefined),Potency,[1],inactive
same,Potency,[2],inactive
NC(CCP(=O)(O)O)C(=O)O (centres undefined),Potency,[1],inactive
same,Potency,[2],inactive
C/C=C(/C)C(=O)O[C@H]1C(C)=C2[C@H]([C@@H]1OC(=O)CCCCCCC)[C@@](C)(OC(C)=O)C[C@H](OC(=O)CCC)[C@@]1(O)[C@H]2OC(=O)[C@@]1(C)O,Potency,[1],inactive
same,Potency,[2],inactive
c1ccc(C2(c3ccccc3)CC2C2=NCCN2)cc1 (centres undefined),Potency,[1],inactive
same,Potency,[2],inactive
CC(C)NC(C)Cc1ccc(I)cc1 (centres undefined),Potency,[1],inactive
same,Potency,[2],inactive
CCCCc1ccc(C(=O)O)nc1,Potency,[1],inactive
same,Potency,[2],inactive
Cc1nccc2c1[nH]c1ccccc12,Potency,[1],inactive
same,Potency,[2],inactive
C#CCOC(=O)C1=CCCN(C)C1,Potency,[1],inactive
same,Potency,[2],inactive
Cn1cnc(CCN)c1,Potency,[1],inactive
same,Potency,[2],inactive
CC(C)Oc1cccnc1N(C)C1CCN(Cc2ccccc2)CC1,Potency,[1],inactive
same,Potency,[2],inactive
